A short description of assay [1]: binders of probe aFSTL3 on microarray, primary screen, stem cell growth factor project, biochemical, small-molecule microarray, fluorescence 635/667 (AID 1064).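 Also: measures binding of the biotinylated anti-FSTL3 antibody to printed compounds.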 As to conditions: higher = more signal.
Assay [2] can be described thus: binders from COS7 lysate, DM2A8 probe, primary screen, torsin A project, cell lysate, small-molecule microarray, fluorescence 635/667 (AID 1065). The note with it: higher = more signal, COS7 lysate expressing mutant human TOR1A.
Assay [3] is described as follows: binders of probe aFGF2 on microarray, primary screen, stem cell growth factor project, biochemical, small-molecule microarray, fluorescence 635/667 (AID 1067).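 Also: measures binding of biotinylated aFGF2 protein to printed compounds on slides; z-score merges feature fluorescence and signal-to-noise across triplicate slides.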 The note with it: higher = more signal.
Assay [4] in a line: binders of probe aFGF10 on microarray, primary screen, stem cell growth factor project, biochemical, small-molecule microarray, fluorescence 635/667 (AID 1071).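 Also: score merges 667 nm spot intensity and signal to noise from triplicate slides.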 As to conditions: higher = more signal.
The target of assay [5] is Neurogenic locus notch homolog protein 2 (Homo sapiens) (UniProt Q04721). Description: Notch2 binders on small-molecule microarrays, primary screen, biochemical, small-molecule microarray, 635 nm fluorescence, stem cell growth factors (AID 1073). As to conditions: Notch2 binding, higher = more signal.
The target of assay [6] is Pro-neuregulin-1, membrane-bound isoform (Homo sapiens) (UniProt Q02297). The experiment in a line: NRG1 binders on small-molecule microarrays, primary screen, psychiatric disease protein project, biochemical, small-molecule microarray, fluorescence 635/667 (AID 1075).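 Also: score combines 667 nm spot fluorescence with signal to noise.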 As to conditions: NRG1 binding, 635 nm fluorescence, higher = more signal.
The test system of assay [7] is Neuregulin-1 EGF-like domain. Description: binders of neuregulin-1 EGF-like domain, primary screen, biochemical, small-molecule microarray, 635 nm fluorescence (AID 1081).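 Also: binding of the protein to compounds printed on small-molecule microarray slides.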 As to conditions: small-molecule microarray binding, higher = more signal.
Assay [8] can be described thus: FRG1 promoter luciferase signal modulators, primary screen, FRG1 inhibition for FSHD, cell-based, C2C12 myotubes, firefly/Renilla luciferase, luminescence (AID 1084). The note with it: higher = more signal, called active from +8 up or from −8 down.
Assay [9] is described as follows: binders of probe aFST on microarray, primary screen, stem cell growth factor project, biochemical, small-molecule microarray, fluorescence 635/667 (AID 1086).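 Also: score merges 667 nm fluorescence with signal-to-noise of each printed compound spot.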 As to conditions: higher = more signal.
Assay [10] is described as follows: binders of probe aHhip on microarray, primary screen, stem cell growth factor project, biochemical, small-molecule microarray, fluorescence 635/667 (AID 1087).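 Also: score merges spot fluorescence at 667nm with spot signal to noise ratio.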 The note with it: higher = more signal.
The subject of assay [11] is PRMT1 (protein arginine N-methyltransferase 1). Description: PRMT1 binders on small-molecule microarrays, primary screen, biochemical, small-molecule microarray, 635 nm fluorescence (AID 1088).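 Also: binding of Prmt1 protein to compounds spotted on small-molecule microarray slides.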 As to conditions: small-molecule microarray binding, higher = more signal.
Assay [12] is described as follows: yeast growth modulation, basal conditions, primary screen, YJM789 clinical isolate, OD600, 24 h (AID 1089).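 Also: growth of clinical yeast isolate S. cerevisiae YJM 789 seeded 1000 cells per well; test concentration not given here.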 As to conditions: S. cerevisiae YJM789 growth, higher = more signal, called active from +8 up or from −8 down.
Assay [13] is described as follows: fission yeast growth modulation, primary screen, strain 972, OD600, 24 h, no modulator (AID 1090).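 Also: basal condition with compound alone and no growth modifier present; test concentration not given here.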 As to conditions: S. pombe 972 growth, higher = more signal, called active from +8 up or from −8 down.
A short description of assay [14]: S. cerevisiae growth modulation with rapamycin, primary screen, strain BY4716, OD600, 96 h (AID 1091). Also: test concentration not given here. The note with it: higher = more signal, called active from +8 up or from −8 down.
For assay [15], the target named is Torsin-1A-interacting protein 2 (Homo sapiens) (UniProt Q8NFQ8). The experiment in a line: LULL1 binders on small-molecule microarray, primary screen, cell lysate, human LULL1 lysate, 635/667 nm fluorescence (AID 1092).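 Also: probe is lysate of COS7 cells overexpressing human LULL1; score merges per-feature 667 nm fluorescence with signal-to-noise.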 The note with it: hLULL1 lysate binding, 635 nm fluorescence, higher = more signal.
The nature of assay [16]: E. coli growth modulation, two-sided OD650, primary screen, E. coli filamentation project, strain DRC41, 24 h (AID 1093).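 Also: MC1000 strain lacking acrAB efflux and sulA so SOS filamentation is blocked; test concentration not given here.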 As to conditions: OD650, 24 h, higher = more signal, called active from +8 up or from −8 down.
The nature of assay [17]: small-molecule microarray binders of probe aLefty2, primary screen, biochemical, biotinylated probe, 635/667 nm fluorescence (AID 1094).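 Also: score merges spot fluorescence near 667 nm with spot signal-to-noise ratio.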 As to conditions: higher = more signal.
Assay [18] has as its system Noggin (protein binding on small-molecule microarray). The experiment in a line: Noggin binders on small-molecule microarray, primary screen, biochemical, 635/667 nm fluorescence (AID 1095).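 Also: score merges 667 nm feature fluorescence with signal to noise over triplicate slides.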 The note with it: 635 nm fluorescence, higher = more signal.
Assay [19] addresses Neurogenic locus notch homolog protein 3 (Homo sapiens) (UniProt Q9UM47). Description: NOTCH3 binders on small-molecule microarray, primary screen, biochemical, 635/667 nm fluorescence (AID 1096). The note with it: NOTCH3 binding, 635 nm fluorescence, higher = more signal.
Assay [20] can be described thus: small-molecule microarray binders of probe aEGFR, primary screen, biochemical, biotinylated probe, 635/667 nm fluorescence (AID 1097).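 Also: probe is a biotinylated anti-EGFR antibody binding compounds printed on slides; score combines fluorescence near 667 nm and signal to noise of each spot.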 The note with it: higher = more signal.

Calls of active or inactive are those of the source.

Torsin-1A-interacting protein 2 (Homo sapiens), sequence (Q8NFQ8 whole entry, looked up): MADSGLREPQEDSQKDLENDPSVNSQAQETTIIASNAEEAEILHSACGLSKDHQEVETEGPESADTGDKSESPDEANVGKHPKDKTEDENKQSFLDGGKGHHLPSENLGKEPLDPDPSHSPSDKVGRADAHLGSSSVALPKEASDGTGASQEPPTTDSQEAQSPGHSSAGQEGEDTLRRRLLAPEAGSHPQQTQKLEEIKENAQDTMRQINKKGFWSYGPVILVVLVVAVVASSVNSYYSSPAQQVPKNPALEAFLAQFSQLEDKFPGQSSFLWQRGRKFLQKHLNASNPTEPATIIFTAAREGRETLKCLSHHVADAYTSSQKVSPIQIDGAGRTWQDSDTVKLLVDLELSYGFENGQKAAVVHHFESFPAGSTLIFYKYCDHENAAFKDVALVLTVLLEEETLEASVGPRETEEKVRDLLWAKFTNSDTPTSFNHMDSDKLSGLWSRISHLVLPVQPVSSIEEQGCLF
Neurogenic locus notch homolog protein 3 (Homo sapiens), sequence (Q9UM47 whole entry, looked up): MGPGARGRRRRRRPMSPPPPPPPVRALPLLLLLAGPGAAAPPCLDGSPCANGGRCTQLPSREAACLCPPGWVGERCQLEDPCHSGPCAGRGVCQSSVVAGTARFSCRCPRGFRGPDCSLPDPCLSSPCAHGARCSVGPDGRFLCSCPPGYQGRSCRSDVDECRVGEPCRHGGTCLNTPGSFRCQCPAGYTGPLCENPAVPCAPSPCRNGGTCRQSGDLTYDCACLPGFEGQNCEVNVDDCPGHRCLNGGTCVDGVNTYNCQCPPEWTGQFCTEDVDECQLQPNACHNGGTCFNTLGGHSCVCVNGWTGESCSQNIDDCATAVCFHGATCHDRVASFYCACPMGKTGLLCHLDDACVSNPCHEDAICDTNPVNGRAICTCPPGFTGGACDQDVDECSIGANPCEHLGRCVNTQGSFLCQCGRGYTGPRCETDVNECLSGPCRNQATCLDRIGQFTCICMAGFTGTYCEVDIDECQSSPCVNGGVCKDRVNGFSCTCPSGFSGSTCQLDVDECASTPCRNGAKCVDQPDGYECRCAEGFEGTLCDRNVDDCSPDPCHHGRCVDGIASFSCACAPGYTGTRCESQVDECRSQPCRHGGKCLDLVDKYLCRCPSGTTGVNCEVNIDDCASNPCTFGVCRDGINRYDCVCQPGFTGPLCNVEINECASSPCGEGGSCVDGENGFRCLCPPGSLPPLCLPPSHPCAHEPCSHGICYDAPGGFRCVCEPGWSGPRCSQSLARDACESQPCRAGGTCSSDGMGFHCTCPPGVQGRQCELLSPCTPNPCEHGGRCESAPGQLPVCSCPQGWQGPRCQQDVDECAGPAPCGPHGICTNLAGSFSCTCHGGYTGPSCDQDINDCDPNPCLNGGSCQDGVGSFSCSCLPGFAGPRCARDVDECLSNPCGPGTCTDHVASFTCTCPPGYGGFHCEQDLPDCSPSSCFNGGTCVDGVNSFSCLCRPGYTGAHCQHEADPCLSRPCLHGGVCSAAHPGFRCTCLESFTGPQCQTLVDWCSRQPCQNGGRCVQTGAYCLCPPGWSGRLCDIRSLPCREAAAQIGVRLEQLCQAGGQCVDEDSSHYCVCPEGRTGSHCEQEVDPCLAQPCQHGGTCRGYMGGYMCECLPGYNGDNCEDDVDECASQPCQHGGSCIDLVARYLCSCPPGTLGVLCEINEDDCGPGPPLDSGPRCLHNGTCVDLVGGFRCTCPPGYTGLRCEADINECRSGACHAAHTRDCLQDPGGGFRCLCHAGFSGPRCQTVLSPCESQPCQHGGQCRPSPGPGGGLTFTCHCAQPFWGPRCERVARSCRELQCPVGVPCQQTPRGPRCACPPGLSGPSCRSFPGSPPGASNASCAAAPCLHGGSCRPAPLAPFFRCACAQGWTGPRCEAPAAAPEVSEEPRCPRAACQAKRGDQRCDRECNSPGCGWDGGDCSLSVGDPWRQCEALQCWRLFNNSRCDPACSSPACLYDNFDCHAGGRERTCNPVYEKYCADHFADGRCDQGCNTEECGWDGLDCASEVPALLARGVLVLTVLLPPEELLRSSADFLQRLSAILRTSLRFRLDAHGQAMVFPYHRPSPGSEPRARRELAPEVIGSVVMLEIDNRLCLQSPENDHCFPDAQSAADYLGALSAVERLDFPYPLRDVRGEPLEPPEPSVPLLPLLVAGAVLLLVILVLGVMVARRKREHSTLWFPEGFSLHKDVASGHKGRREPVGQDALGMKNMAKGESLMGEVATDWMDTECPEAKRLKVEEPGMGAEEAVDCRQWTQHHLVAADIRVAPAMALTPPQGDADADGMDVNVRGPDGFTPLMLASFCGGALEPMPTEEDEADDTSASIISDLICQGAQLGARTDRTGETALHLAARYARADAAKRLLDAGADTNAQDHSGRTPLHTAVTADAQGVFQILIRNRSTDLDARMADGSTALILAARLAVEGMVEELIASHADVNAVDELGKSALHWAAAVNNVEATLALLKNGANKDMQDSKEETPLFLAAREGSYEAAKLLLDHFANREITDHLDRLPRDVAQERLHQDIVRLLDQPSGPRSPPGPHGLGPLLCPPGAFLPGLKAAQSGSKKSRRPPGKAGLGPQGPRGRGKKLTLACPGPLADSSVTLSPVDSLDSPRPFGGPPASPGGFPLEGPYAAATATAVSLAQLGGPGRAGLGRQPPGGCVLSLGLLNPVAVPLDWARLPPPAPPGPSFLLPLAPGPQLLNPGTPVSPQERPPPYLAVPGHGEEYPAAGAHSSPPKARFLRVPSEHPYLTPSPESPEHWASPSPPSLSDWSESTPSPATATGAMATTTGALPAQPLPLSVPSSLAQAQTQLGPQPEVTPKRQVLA
Pro-neuregulin-1, membrane-bound isoform (Homo sapiens), sequence (Q02297 whole entry, looked up, the tested form may be a part, canonical isoform): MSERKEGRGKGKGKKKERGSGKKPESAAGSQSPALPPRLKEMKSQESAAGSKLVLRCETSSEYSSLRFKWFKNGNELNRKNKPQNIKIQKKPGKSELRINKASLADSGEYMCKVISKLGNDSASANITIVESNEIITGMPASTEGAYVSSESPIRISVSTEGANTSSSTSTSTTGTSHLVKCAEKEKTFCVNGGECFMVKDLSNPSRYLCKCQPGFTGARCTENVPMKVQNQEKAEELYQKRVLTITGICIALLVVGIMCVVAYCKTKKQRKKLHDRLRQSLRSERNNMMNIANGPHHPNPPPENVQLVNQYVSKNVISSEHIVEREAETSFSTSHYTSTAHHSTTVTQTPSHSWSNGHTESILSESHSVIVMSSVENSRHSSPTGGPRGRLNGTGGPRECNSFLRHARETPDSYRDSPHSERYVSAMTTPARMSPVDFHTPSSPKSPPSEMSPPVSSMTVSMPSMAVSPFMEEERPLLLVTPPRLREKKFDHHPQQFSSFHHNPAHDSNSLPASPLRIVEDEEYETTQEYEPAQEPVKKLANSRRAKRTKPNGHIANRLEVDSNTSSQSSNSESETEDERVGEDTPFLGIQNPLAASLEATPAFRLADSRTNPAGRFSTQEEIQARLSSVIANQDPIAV

Consider `C[C@H]1C2[C@H](Cc3ccccc3)NC(=O)[C@]23C(=O)N[C@H](Cc2ccccc2)C(=O)N[C@H](Cc2ccccc2)C(=O)NC/C=C/CCC/C=C/C3[C@@H]2O[C@]12C` (stereo not given in full), for which the composite z-score is -0.367 in assay [1]; 0.881 in assay [2]; -0.174 in [3]; 0.309 in assay [4]; -0.163 in assay [5]; 0.365 in assay [6]. Moreover, the composite z-score in assay [7] is 1.21; in assay [9], 0.22; in assay [10] it was 0.154; in assay [11], 0.786; in assay [15] it was 2.17; in [17] it was -0.241. Further, the composite z-score in assay [18] is 1.58; in assay [19], 0.62; in assay [20] it was -0.152. In addition, the z-score in assay [8] is 4.86 (inactive); in assay [12], 0.524 (inactive); in [13], -1.84 (inactive); in assay [14], 0.254 (inactive); in assay [16] it was 1.35 (inactive).
As to `C=CCC(OC(C)=O)[C@@H]1[C@@H](N(Cc2cc3ccccc3o2)C(=O)c2cccc3ccccc23)c2cc(OCCCO)ccc2N1C(=O)Cc1ccc2ccccc2c1` (stereo not given in full), the composite z-score was -0.0977 in [1]; 0.0901 in assay [2]; -0.0383 in [3]; 0.0537 in [4]; -0.127 in assay [5]; 0.144 in assay [6]. The composite z-score in [7] is 0.195; in assay [9], 0.309; in [10] it was 0.0749; in assay [11], 0.37; in [15] it was 0.797; in assay [17], -0.0898. For the same compound, the composite z-score was -0.233 in assay [18], -0.164 in assay [19] and -0.123 in [20]. Further, the z-score is -2.3 (inactive) in assay [8]; 0.263 (inactive) in [12]; 0.246 (inactive) in assay [13]; 0.445 (inactive) in assay [14]; 0.117 (inactive) in [16].
With `NC(=O)NCC#Cc1ccc2c(c1)[C@]1(C(=O)N2)[C@H](c2ccccc2OCCO)N2[C@H](c3ccccc3)[C@H](c3ccccc3)OC(=O)[C@H]2[C@@H]1C(=O)N1CCCCCCC1`, the composite z-score came out at 3.75 in assay [1]; 1.38 in assay [2]; 0.866 in [3]; 0.803 in [4]; 1.38 in assay [5]; 1.31 in assay [6]. In addition, the composite z-score in assay [7] is 1.08; in assay [9], 3.41; in [10], 3.04; in assay [11], 1.55; in assay [15], 4.09; in [17], 1.79. Moreover, the composite z-score in [18] worked out at 1.8; in assay [19], 1.11; in assay [20], 1.21. Also, the z-score in [8] is -1.7 (inactive); in assay [12] it was 0.456 (inactive); in assay [13], -1.36 (inactive); in [14], 1.49 (inactive); in assay [16], 1.26 (inactive).
For `C=CCCN(CC#C[C@H]1Oc2ccccc2S(=O)(=O)N2CCC[C@@H]12)S(=O)(=O)c1ccc(C)cc1`, the composite z-score in assay [1] was -0.141; in assay [2], -0.0385; in assay [3], -0.0717; in [4], 0.61; in assay [5], -0.271; in assay [6] it was 0.353. In addition, the composite z-score in assay [7] was 0.476; in [9], 0.0279; in [10], 0.0373; in assay [11] it was 0.514; in [15], 0.974; in [17] it was -0.139. Moreover, the composite z-score in assay [18] is 0.264; in assay [19], 0.18; in assay [20], -0.145. Moreover, the z-score in [8] was -4.31 (inactive); in assay [12], 1.15 (inactive); in assay [13] it was -1.7 (inactive); in [14], 0.965 (inactive); in [16], -1.59 (inactive).
Turning to `C=CCOC(=O)[C@H]1[C@@H]2C(=O)O[C@@H](c3ccccc3)[C@@H](c3ccccc3)N2[C@@H](c2ccc(OCCOC(=O)[C@@H]3C[C@@H]4C(=O)NCC(=O)N4[C@@H]3c3ccc(O)cc3)cc2)[C@]12C(=O)Nc1ccc(I)cc12`, the composite z-score was -0.321 in [1]; 0.335 in [2]; 0.0364 in assay [3]; 0.438 in assay [4]; 0.93 in [5]; 1.17 in [6]. Also, the composite z-score was 1.27 in [7]; 0.317 in assay [9]; 0.107 in [10]; 1.55 in assay [11]; 2.57 in assay [15]; -0.205 in assay [17]. For the same compound, the values for the composite z-score in assay [18], in [19] and in assay [20] were 1.64, 1.11 and -0.0788, respectively. In addition, the z-score in assay [8] is -0.0667 (inactive); in assay [12] it was 0.591 (inactive); in [13], 0.0218 (inactive); in assay [14], 2.48 (inactive); in assay [16], -0.375 (inactive).
